Data taken from PubChem BioAssay (NCI).
This is part of a sample that, as a whole, favours compounds with a hit. Of some 79,000 tested, about 15% had one in any assay. Calls of active or inactive are those of the source. Cut-off read from the data, not from the text of the source: active = growth inhibition above about 70%; inactive = the rest.

Assays:
[1] = NCI Yeast Anticancer Drug Screen. Data for the rad52 strain (AID 147);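 note: 0% = growth of vehicle-treated control cultures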; settings: S. cerevisiae rad52 mutant growth inhibition, active compounds read high
Outline: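 Measured: yeast growth inhibition. System: strain with a defined DNA damage repair alteration. Reference: vehicle-treated control cultures.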

[2] = NCI Yeast Anticancer Drug Screen. Data for the wt1 strain (AID 149);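 note: 0% = growth of vehicle-treated wt1 cultures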; settings: S. cerevisiae wt1 strain (SPY 50644) growth inhibition, active compounds read high
Outline: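 Measured: growth of wt1 yeast under compound versus vehicle treatment, reported as inhibition.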

[3] = NCI Yeast Anticancer Drug Screen. Data for the rad50EPP+ strain (AID 151);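 note: 0% = growth of vehicle-treated control cultures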; settings: S. cerevisiae rad50 mutant strain, active compounds read high
Outline: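 One strain with a rad50 alteration (rad50EPP+) was compound-treated, its growth then compared to that of vehicle controls.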

[4] = NCI Yeast Anticancer Drug Screen. Data for the rad50 strain (AID 155);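 note: 0% = growth of vehicle-only cultures of the same strain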; settings: S. cerevisiae rad50 strain growth inhibition, active compounds read high
Outline: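 Growth of the mutant yeast was measured after compound exposure and referenced to vehicle-treated cultures.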

[5] = NCI Yeast Anticancer Drug Screen. Data for the mec2-1 strain (AID 157); settings: S. cerevisiae mec2-1 strain, active compounds read high
Outline: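 Test agents were screened against the mec2-1 yeast strain, with defined DNA repair or cell cycle alteration. Growth was scored as inhibition against vehicle-only controls.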

[6] = NCI Yeast Anticancer Drug Screen. Data for the rad14 strain (AID 159);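 note: 0% = growth of vehicle-treated control cultures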; settings: S. cerevisiae rad14 strain growth inhibition, active compounds read high
Outline: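 Here, inhibition of yeast growth was measured after compound exposure, using a strain with a genetic defect in DNA damage repair and vehicle-treated cultures as the reference.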

[7] = NCI Yeast Anticancer Drug Screen. Data for the sgs1 mgt1 strain (AID 161);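 note: 0% = growth of cultures given vehicle only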; settings: S. cerevisiae sgs1 mgt1 strain, active compounds read high
Outline: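 Genetically altered yeast, compound exposure, growth inhibition relative to vehicle.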

[8] = NCI Yeast Anticancer Drug Screen. Data for the CLN2oe strain (AID 163);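 note: 0% = growth of vehicle-only control cultures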; settings: S. cerevisiae CLN2oe strain, active compounds read high
Outline: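 Here, growth inhibition in a cell-cycle-altered yeast strain after compound exposure was quantified against vehicle control growth.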

[9] = NCI Yeast Anticancer Drug Screen. Data for the cln2 rad14 strain (AID 165);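 note: 0% = growth equal to vehicle treated cultures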; settings: S. cerevisiae cln2 rad14 strain, active compounds read high
Outline: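 Growth of compound-exposed yeast (cln2 rad14 genotype) measured and expressed as inhibition relative to vehicle.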

[10] = NCI Yeast Anticancer Drug Screen. Data for the bub3 strain (AID 167); settings: S. cerevisiae bub3 mutant strain, active compounds read high
Outline: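 Whole-cell yeast assay. The mutant strain was incubated with compounds, and growth inhibition was determined by comparison with vehicle-treated cells.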

[11] = NCI Yeast Anticancer Drug Screen. Data for the wt2 strain (AID 169);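 note: 0% = growth of vehicle-treated yeast cultures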; settings: S. cerevisiae wt2 strain growth inhibition, active compounds read high
Outline: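 Genetically defined yeast strains from a DNA-repair/cell-cycle panel were used. Compound-exposed yeast growth was measured, and the inhibition was calculated relative to vehicle treatment.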

[12] = NCI Yeast Anticancer Drug Screen. Data for the mlh1 strain (AID 171);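 note: 0% = growth of vehicle-treated control cultures of the same strain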; settings: S. cerevisiae mlh1 strain growth inhibition, active compounds read high
Outline: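 Here the genetically defined yeast mutant is grown with each compound, and the extent to which its growth falls below that of vehicle-exposed cells is reported.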

[13] = NCI Yeast Anticancer Drug Screen. Data for the sgs1 strain (AID 173);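 note: 0% = growth of vehicle-only control cultures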; settings: S. cerevisiae sgs1 mutant, active compounds read high
Outline: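 Relative growth inhibition, referenced to vehicle, was determined in a yeast strain with a defined alteration affecting DNA damage repair or cell cycle control after compound exposure.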

[14] = NCI Yeast Anticancer Drug Screen. Data for the mlh1 rad18 strain (AID 175); settings: S. cerevisiae mlh1 rad18 strain growth inhibition, active compounds read high
Outline: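 In this whole-cell yeast screen, a strain with altered DNA damage repair is challenged with compound, and its growth is measured against matched vehicle-treated controls.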

[15] = NCI Yeast Anticancer Drug Screen. Data for the rad18 strain (AID 177); settings: S. cerevisiae rad18 mutant growth inhibition, active compounds read high
Outline: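 Screen uses a yeast strain with a defined lesion in DNA damage repair; compound effect is read as loss of growth compared to untreated vehicle cultures.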

[16] = NCI Yeast Anticancer Drug Screen. Data for the mgt1 strain (AID 153); settings: S. cerevisiae mgt1 mutant growth inhibition, active compounds read high
Outline: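 After exposure of the mgt1 yeast mutant to compound, growth was measured and reported as inhibition compared with vehicle controls.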

[17] = at 5.0 µM (retest, dose inferred, filed as 0.5)
[18] = at 50.0 µM (retest, dose inferred, filed as 5.0)

Measured: growth inhibition

O=c1[nH]cc(F)c(=O)[nH]1
active: [1]; at 33.0 µM 71% | [1]; at 100.0 µM 88% | [3]; at 11.0 µM 73% | [3]; at 33.0 µM 92% | [3]; at 100.0 µM 96% | [4]; at 33.0 µM 77% | [4]; [18] 89% | [4]; at 50.0 µM 93.2% | [4]; at 100.0 µM 91% | [5]; [18] 96% | [6]; at 100.0 µM 77% | [7]; [18] 95% | [9]; [18] 73% | [10]; [18] 81% | [11]; at 33.0 µM 86% | [11]; at 100.0 µM 95% | [12]; at 33.0 µM 72% | [12]; at 100.0 µM 93% | [13]; at 11.0 µM 79% | [13]; at 33.0 µM 92% | [13]; at 100.0 µM 96% | [14]; [18] 86% | [14]; at 50.0 µM 89.2% | [15]; at 100.0 µM 86%
inactive: [1]; at 1.2 µM 2% | [1]; at 3.7 µM 14% | [1]; at 11.0 µM 39% | [2]; at 1.2 µM -1% | [2]; at 3.7 µM -1% | [2]; at 11.0 µM 9% | [2]; at 33.0 µM 34% | [2]; at 100.0 µM 64% | [3]; at 1.2 µM 4% | [3]; at 3.7 µM 31% | [4]; at 1.2 µM 2% | [4]; at 3.7 µM 17% | [4]; [17] 26% | [4]; at 11.0 µM 43% | [5]; at 1.2 µM 11% | [5]; at 3.7 µM 12% | [5]; [17] 26% | [5]; at 11.0 µM 14% | [5]; at 33.0 µM 14% | [5]; at 50.0 µM 53.7% | [5]; at 100.0 µM 9% | [6]; at 1.2 µM 1% | [6]; at 3.7 µM 10% | [6]; at 11.0 µM 17% | [6]; at 33.0 µM 54% | [7]; [17] 53% | [7]; at 50.0 µM 49.6% | [8]; at 1.2 µM 21% | [8]; at 3.7 µM 23% | [8]; at 11.0 µM 21% | [8]; at 33.0 µM 19% | [8]; at 100.0 µM 18% | [9]; [17] 17% | [9]; at 50.0 µM 66.7% | [10]; at 1.2 µM 6% | [10]; at 3.7 µM 7% | [10]; [17] 2% | [10]; at 11.0 µM 5% | [10]; at 33.0 µM 19% | [10]; at 50.0 µM 44.6% | [10]; at 100.0 µM 3% | [11]; at 1.2 µM 1% | [11]; at 3.7 µM 17% | [11]; at 11.0 µM 58% | [12]; at 1.2 µM 4% | [12]; at 3.7 µM 8% | [12]; at 11.0 µM 23% | [13]; at 1.2 µM 10% | [13]; at 3.7 µM 44% | [14]; [17] 16% | [15]; at 1.2 µM 0% | [15]; at 3.7 µM 10% | [15]; at 11.0 µM 46% | [15]; at 33.0 µM 68%

Cc1ccc(Cl)c2c(=O)c3ccccc3[nH]c12
inactive: [2]; at 1.2 µM -1% | [2]; at 3.7 µM -3% | [2]; at 11.0 µM -2% | [2]; at 33.0 µM 0% | [2]; at 100.0 µM 5% | [3]; at 1.2 µM 4% | [3]; at 3.7 µM 2% | [3]; at 11.0 µM 12% | [3]; at 33.0 µM 24% | [3]; at 100.0 µM 58% | [16]; at 1.2 µM -2% | [16]; at 3.7 µM -1% | [16]; at 11.0 µM 0% | [16]; at 33.0 µM 0% | [16]; at 100.0 µM 7% | [4]; at 1.2 µM -9% | [4]; at 3.7 µM -44% | [4]; [17] 5% | [4]; at 11.0 µM 14% | [4]; at 33.0 µM 3% | [4]; at 100.0 µM 51% | [5]; at 1.2 µM -1% | [5]; at 3.7 µM -3% | [5]; [17] 4% | [5]; at 11.0 µM -2% | [5]; at 33.0 µM 1% | [5]; [18] 32% | [5]; at 50.0 µM 40% | [5]; at 100.0 µM 11% | [6]; at 1.2 µM 0% | [6]; at 3.7 µM 3% | [6]; at 11.0 µM 4% | [6]; at 33.0 µM 5% | [6]; at 100.0 µM 19% | [7]; [17] 0% | [7]; [18] 34% | [7]; at 50.0 µM 41.3% | [8]; at 1.2 µM -4% | [8]; at 3.7 µM -5% | [8]; at 11.0 µM -4% | [8]; at 33.0 µM -2% | [8]; at 100.0 µM -12% | [9]; [17] -8% | [9]; [18] 9% | [9]; at 50.0 µM 11.2% | [10]; at 1.2 µM -3% | [10]; at 3.7 µM -2% | [10]; [17] -5% | [10]; at 11.0 µM -7% | [10]; at 33.0 µM -1% | [10]; [18] 14% | [10]; at 50.0 µM 27.6% | [10]; at 100.0 µM 4% | [11]; at 1.2 µM 0% | [11]; at 3.7 µM 8% | [11]; at 11.0 µM 1% | [11]; at 33.0 µM 4% | [11]; at 100.0 µM 10% | [12]; at 1.2 µM 0% | [12]; at 3.7 µM -1% | [12]; at 11.0 µM 0% | [12]; at 33.0 µM 0% | [12]; at 100.0 µM 12% | [13]; at 1.2 µM -2% | [13]; at 3.7 µM 2% | [13]; at 11.0 µM -1% | [13]; at 33.0 µM 4% | [13]; at 100.0 µM 23% | [14]; [17] 2% | [14]; [18] 59% | [15]; at 1.2 µM 1% | [15]; at 3.7 µM 2% | [15]; at 11.0 µM 2% | [15]; at 33.0 µM 7% | [15]; at 100.0 µM 54%
active: [4]; [18] 71% | [4]; at 50.0 µM 84.1% | [14]; at 50.0 µM 71%
